Conditions in all cases: Compound concentration 20.0 uM
Experiment [1] has as its target Tyrosine-protein kinase ABL1 (Homo sapiens) (UniProt P00519).
The target in experiment [2] is Bromodomain-containing protein 4 (Homo sapiens) (UniProt O60885).
For experiment [3], the target named is Cyclin-dependent kinase 2 (Homo sapiens) (UniProt P24941).
In experiment [4] the target is Casein kinase I isoform delta (Homo sapiens) (UniProt P48730).
For experiment [5], the target named is Glycogen synthase kinase-3 beta (Homo sapiens) (UniProt P49841).
The target of experiment [6] is Mitogen-activated protein kinase 1 (Homo sapiens) (UniProt P28482).
Experiment [7] addresses T1, Aurora kinase A (Homo sapiens) (UniProt O14965).
T1 sequence (whole entry): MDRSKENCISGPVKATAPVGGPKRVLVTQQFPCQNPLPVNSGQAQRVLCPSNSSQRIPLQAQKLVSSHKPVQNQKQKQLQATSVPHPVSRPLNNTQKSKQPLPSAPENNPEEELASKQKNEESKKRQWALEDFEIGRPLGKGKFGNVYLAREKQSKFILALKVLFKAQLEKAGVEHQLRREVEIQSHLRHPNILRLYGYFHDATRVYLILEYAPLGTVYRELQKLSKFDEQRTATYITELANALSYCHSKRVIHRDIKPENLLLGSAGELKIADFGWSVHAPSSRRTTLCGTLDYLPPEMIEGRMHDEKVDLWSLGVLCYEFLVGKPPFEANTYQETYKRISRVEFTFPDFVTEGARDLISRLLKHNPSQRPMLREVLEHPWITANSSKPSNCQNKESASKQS

Experiment [8] deals with T2, Transcription intermediary factor 1-alpha (Homo sapiens) (UniProt O15164).
T2 sequence (whole entry): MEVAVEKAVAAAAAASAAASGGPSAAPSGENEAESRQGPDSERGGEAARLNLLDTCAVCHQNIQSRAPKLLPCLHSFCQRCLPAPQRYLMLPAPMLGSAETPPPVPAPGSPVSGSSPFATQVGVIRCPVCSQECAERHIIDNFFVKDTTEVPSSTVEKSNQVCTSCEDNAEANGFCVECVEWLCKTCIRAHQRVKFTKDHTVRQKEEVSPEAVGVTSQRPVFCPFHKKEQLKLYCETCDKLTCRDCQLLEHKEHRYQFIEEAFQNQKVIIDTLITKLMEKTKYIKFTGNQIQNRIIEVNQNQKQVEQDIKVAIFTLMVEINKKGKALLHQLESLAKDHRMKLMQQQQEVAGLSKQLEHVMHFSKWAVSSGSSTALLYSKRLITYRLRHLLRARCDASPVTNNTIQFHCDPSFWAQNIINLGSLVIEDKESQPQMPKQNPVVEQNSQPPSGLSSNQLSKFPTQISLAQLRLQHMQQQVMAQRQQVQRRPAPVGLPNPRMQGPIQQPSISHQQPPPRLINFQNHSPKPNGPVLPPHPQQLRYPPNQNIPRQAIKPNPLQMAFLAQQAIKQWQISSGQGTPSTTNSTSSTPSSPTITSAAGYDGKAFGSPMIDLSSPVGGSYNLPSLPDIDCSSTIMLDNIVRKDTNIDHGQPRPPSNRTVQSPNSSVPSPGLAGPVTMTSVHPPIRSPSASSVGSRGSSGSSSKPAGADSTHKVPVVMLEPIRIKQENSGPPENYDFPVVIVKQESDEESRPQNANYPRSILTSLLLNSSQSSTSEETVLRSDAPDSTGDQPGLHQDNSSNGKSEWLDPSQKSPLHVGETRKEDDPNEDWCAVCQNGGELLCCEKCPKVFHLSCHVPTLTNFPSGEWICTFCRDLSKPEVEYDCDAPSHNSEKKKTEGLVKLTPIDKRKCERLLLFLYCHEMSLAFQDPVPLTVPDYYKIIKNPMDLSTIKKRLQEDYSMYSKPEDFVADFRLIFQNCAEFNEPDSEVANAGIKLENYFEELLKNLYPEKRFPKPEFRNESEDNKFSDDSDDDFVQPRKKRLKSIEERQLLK

SMILES strings stand for the structures.

In general, ΔTm refers to the shift of the melting midpoint relative to a reference.

Casein kinase I isoform delta (Homo sapiens), sequence (P48730 whole entry, looked up, canonical isoform): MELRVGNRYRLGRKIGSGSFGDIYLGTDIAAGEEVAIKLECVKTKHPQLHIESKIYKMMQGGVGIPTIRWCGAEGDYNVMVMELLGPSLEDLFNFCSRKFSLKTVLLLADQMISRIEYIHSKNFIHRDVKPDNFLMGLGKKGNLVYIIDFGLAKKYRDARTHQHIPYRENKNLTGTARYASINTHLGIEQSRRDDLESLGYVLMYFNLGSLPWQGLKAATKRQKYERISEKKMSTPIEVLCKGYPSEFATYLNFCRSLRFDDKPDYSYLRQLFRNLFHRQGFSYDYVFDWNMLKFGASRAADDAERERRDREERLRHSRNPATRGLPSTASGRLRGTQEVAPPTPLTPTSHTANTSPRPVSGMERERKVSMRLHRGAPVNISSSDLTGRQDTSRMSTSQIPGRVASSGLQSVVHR
Mitogen-activated protein kinase 1 (Homo sapiens), sequence (P28482 whole entry): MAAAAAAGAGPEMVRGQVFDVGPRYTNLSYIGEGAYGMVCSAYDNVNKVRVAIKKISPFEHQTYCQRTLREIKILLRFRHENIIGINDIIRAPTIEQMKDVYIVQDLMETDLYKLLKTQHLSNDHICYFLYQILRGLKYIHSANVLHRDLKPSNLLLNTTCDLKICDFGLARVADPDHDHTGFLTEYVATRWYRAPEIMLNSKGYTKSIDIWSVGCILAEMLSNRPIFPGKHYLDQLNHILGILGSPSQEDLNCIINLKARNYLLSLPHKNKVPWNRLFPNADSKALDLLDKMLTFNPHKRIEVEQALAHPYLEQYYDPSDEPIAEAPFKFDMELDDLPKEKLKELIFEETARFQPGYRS
Glycogen synthase kinase-3 beta (Homo sapiens), sequence (P49841 whole entry, looked up): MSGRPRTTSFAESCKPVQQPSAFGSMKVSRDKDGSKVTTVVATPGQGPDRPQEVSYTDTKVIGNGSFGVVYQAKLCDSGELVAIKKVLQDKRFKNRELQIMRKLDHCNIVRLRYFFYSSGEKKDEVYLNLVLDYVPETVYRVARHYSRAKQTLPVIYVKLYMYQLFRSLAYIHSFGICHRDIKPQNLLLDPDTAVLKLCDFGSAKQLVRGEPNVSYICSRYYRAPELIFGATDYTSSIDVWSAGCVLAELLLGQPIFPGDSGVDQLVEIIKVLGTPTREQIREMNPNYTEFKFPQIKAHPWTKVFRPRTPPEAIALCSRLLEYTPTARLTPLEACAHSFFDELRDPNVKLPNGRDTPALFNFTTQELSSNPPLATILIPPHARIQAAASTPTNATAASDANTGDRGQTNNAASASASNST
Tyrosine-protein kinase ABL1 (Homo sapiens), sequence (P00519 whole entry): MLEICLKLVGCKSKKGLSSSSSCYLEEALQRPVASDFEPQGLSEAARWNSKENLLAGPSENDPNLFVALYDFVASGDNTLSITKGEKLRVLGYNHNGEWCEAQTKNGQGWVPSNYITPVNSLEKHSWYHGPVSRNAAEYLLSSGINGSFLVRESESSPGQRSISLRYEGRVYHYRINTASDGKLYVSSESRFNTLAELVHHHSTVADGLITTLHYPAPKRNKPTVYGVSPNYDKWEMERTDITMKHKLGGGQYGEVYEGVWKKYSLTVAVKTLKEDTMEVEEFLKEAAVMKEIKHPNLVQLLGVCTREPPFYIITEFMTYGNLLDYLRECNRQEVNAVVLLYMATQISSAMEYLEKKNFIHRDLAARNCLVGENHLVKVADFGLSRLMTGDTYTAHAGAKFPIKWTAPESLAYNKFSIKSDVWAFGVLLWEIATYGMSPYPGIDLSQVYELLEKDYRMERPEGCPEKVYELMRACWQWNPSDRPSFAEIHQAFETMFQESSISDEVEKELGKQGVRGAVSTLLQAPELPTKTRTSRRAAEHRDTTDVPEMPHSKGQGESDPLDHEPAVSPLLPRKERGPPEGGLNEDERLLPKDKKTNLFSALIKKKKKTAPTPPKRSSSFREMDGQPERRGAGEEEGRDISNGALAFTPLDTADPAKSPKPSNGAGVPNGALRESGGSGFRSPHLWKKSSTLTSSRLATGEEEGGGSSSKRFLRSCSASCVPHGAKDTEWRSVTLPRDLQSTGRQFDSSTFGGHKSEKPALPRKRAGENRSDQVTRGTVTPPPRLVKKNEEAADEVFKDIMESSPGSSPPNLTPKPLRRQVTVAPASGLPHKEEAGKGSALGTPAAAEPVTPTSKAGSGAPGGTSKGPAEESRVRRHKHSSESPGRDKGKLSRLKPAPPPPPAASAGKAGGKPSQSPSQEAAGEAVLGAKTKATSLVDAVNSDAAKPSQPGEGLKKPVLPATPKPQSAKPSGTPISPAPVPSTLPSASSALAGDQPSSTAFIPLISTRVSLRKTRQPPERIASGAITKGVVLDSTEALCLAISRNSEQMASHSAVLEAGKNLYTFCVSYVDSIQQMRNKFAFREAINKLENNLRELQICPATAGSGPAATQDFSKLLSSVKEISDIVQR

For `Cc1cc(C)nc(SCC(=O)Nc2ncc(Cc3cccc4ccccc34)s2)n1`, the ΔTm in experiment [1] is 1.25 °C; in experiment [2], -0.67 °C; in experiment [3] it was 0.38 °C; in experiment [4] it was 5.19 °C; in experiment [5], -0.21 °C; in experiment [6], -4.06 °C. Moreover, the ΔTm in experiment [7] is -1.18 °C; in experiment [8], 5.54 °C.
As to `COc1cccc(Nc2c(C(N)=O)cnc3c(C)cc(S(=O)(=O)c4cccc(C(=O)N(C)C)c4)cc23)c1`, the ΔTm in experiment [1] was 0.62 °C; in experiment [2], -2.14 °C; in experiment [3] it was 0.36 °C; in experiment [4] it was -0.04 °C; in experiment [5] it was 0.04 °C; in experiment [6], 0.14 °C. Moreover, the ΔTm is -0.98 °C in experiment [7] and -0.26 °C in experiment [8].
Consider `CN(CCC(Oc1ccc(-c2ccccc2)cc1)c1ccc(F)cc1)CC(=O)O` (stereo unspecified), for which the ΔTm was 0.52 °C in experiment [1]; 2.4 °C in experiment [2]; 1.59 °C in experiment [3]; -0.12 °C in experiment [4]; -0.74 °C in experiment [5]; 0.42 °C in experiment [6]. Besides, the ΔTm was -1.88 °C in experiment [7] and -0.18 °C in experiment [8].
With `Cc1n[nH]c(C)c1Cc1sc2c(c1C(=O)N1C[C@H](O)CO1)c(=O)n(C)c(=O)n2CC(C)C`, the ΔTm was 0.44 °C in experiment [1]; -2.67 °C in experiment [2]; 0.95 °C in experiment [3]; -0.14 °C in experiment [4]; -0.85 °C in experiment [5]; 0.11 °C in experiment [6]. Also, the ΔTm in experiment [7] was -1.57 °C; in experiment [8], 0.69 °C.
Turning to `CCOC(=O)NCCCC(=O)NCCc1ccccc1`, the ΔTm is 0.36 °C in experiment [1]; -0.9 °C in experiment [2]; -0.09 °C in experiment [3]; 0.24 °C in experiment [4]; 0.15 °C in experiment [5]; 0.16 °C in experiment [6]. In addition, the ΔTm in experiment [7] was -1.13 °C; in experiment [8], -0.68 °C.
For `Cc1cc(OCCCNCCC(N)=O)ccc1Cc1c(O[C@@H]2O[C@H](CO)[C@@H](O)[C@H](O)[C@H]2O)n[nH]c1C(C)C`, the ΔTm in experiment [1] is 0.54 °C; in experiment [2] it was -1.5 °C; in experiment [3], 0.03 °C; in experiment [4], -0.12 °C; in experiment [5] it was -0.7 °C; in experiment [6] it was 0.24 °C. The ΔTm was -2.37 °C in experiment [7] and -0.75 °C in experiment [8].
As to `O=C(O)C1CCCN(CCC=C(c2ccccc2)c2ccccc2)C1` (stereo unspecified), the ΔTm in experiment [1] is 0.13 °C; in experiment [2], -2.59 °C; in experiment [3] it was 0 °C; in experiment [4], -0.19 °C; in experiment [5], -0.66 °C; in experiment [6] it was 0.13 °C. The shift in melting temperature (ΔTm) in experiment [7] was -2.34 °C; in experiment [8] it was -1.2 °C.
With `O=C(NCc1ncccc1F)c1coc(CCNCCc2nc3ccccc3[nH]2)n1`, the ΔTm is 0.46 °C in experiment [1]; -3.66 °C in experiment [2]; -0.13 °C in experiment [3]; -0.23 °C in experiment [4]; -0.87 °C in experiment [5]; -0.05 °C in experiment [6]. Further, the values for the ΔTm in experiment [7] and in experiment [8] were -2.57 °C and -0.59 °C, respectively.
Consider `COc1ncc(C)c(-c2ccc3c(c2)[nH]c(=O)c2cnn([C@H]4CCOC4)c23)c1C`, for which the ΔTm in experiment [1] was 1.31 °C; in experiment [2], -3.36 °C; in experiment [3], -0.21 °C; in experiment [4] it was -0.26 °C; in experiment [5], 0.55 °C; in experiment [6] it was -0.06 °C. The ΔTm in experiment [7] was -2.59 °C; in experiment [8] it was -0.98 °C.
Regarding `CCCN(CCC)c1ccc(C=O)cc1Br`, the ΔTm is 0.01 °C in experiment [1]; -2.88 °C in experiment [2]; -0.15 °C in experiment [3]; -0.24 °C in experiment [4]; -0.05 °C in experiment [5]; 0.17 °C in experiment [6]. Moreover, the ΔTm in experiment [7] is -2.25 °C; in experiment [8], -0.42 °C.
Regarding `CCCn1/c(=N/C(=O)c2cccc(C(N)=O)c2)[nH]c2ccccc21`, the ΔTm in experiment [1] was 1.41 °C; in experiment [2] it was -1.51 °C; in experiment [3] it was 0.06 °C; in experiment [4] it was 0.95 °C; in experiment [5], -0.17 °C; in experiment [6], -1.41 °C. The ΔTm in experiment [7] was -0.08 °C; in experiment [8], -0.27 °C.
As to `CCOc1ccc(Cc2cc([C@]34OC[C@](CO)(O3)[C@@H](O)[C@H](O)[C@H]4O)ccc2Cl)cc1`, the ΔTm in experiment [1] was 0.25 °C; in experiment [2], 2.11 °C; in experiment [3], 0.62 °C; in experiment [4], -0.26 °C; in experiment [5], -0.1 °C; in experiment [6], 0.67 °C. Also, the ΔTm in experiment [7] was -0.99 °C; in experiment [8] it was 1.7 °C.
For the compound `CN(C)CCCNC(=O)c1ccc(-c2cc(O)c3ncccc3c2)cc1`, the ΔTm was found to be 1.29 °C in experiment [1]; 1.76 °C in experiment [2]; 0.45 °C in experiment [3]; 0.58 °C in experiment [4]; 0.54 °C in experiment [5]; 0.28 °C in experiment [6]. In addition, the figures for the ΔTm in experiment [7] and in experiment [8] were -1.28 °C and 1.21 °C, respectively.
As to `CC(C)Nc1cc(-c2c[nH]c(C(=O)N[C@H](CO)c3cccc(Cl)c3)c2)c(Cl)cn1`, the thermal shift (ΔTm) in experiment [1] is 1.43 °C; in experiment [2] it was 6.89 °C; in experiment [3] it was 8.63 °C; in experiment [4], 0.57 °C; in experiment [5], 14.2 °C; in experiment [6], -1.26 °C. The ΔTm is 13.7 °C in experiment [7] and 0.98 °C in experiment [8].
On to `O=C(N1CCCCC1c1ccccc1)n1cc(-c2ccc(-c3cccc(CO)c3)cc2)nn1` (stereo unspecified), for which the ΔTm was -2.74 °C in experiment [1]; -2.31 °C in experiment [2]; -2.39 °C in experiment [3]; -10.5 °C in experiment [4]; -1.86 °C in experiment [5]; -9.96 °C in experiment [6]. Moreover, the ΔTm in experiment [7] was -5.38 °C; in experiment [8], 2.17 °C.
On to `CC(=O)N[C@@H](Cc1ccc(O)cc1)C(=O)N[C@H](C(=O)N[C@@H](C)C(=O)N[C@@H](CC(=O)O)C(=O)CCl)C(C)C`, for which the ΔTm in experiment [1] was 0.08 °C; in experiment [2] it was -2.91 °C; in experiment [3], -0.27 °C; in experiment [4] it was 0.22 °C; in experiment [5], -1.19 °C; in experiment [6], -0.01 °C. The ΔTm was -1.19 °C in experiment [7] and -1.17 °C in experiment [8].
As to `Cc1cc(C(=O)CN2CCCCC2)c(C)n1-c1ccc(Cl)cc1`, the ΔTm in experiment [1] is -0.03 °C; in experiment [2] it was -2.43 °C; in experiment [3] it was 0.02 °C; in experiment [4], -0.16 °C; in experiment [5] it was -0.07 °C; in experiment [6] it was 0.08 °C. Moreover, the results for the ΔTm in experiment [7] and in experiment [8] were -1.42 °C and -0.41 °C, respectively.
`CC(C)(C)OC(=O)Nc1ccc(CNc2nccc(Nc3cc(C(=O)OC(C)(C)C)[nH]n3)n2)cc1`: the ΔTm was 2.57 °C in experiment [1]; -0.88 °C in experiment [2]; 5.67 °C in experiment [3]; 0.13 °C in experiment [4]; 0.97 °C in experiment [5]; -2.08 °C in experiment [6]. The ΔTm in experiment [7] turned out to be 26.1 °C; in experiment [8] it was 0.26 °C.
`COc1ccc(-c2ccc(-c3cn(C(=O)N4CCCCC4c4ccccc4)nn3)cc2)cc1` (stereo unspecified): the ΔTm was 0.38 °C in experiment [1]; -2.64 °C in experiment [2]; 0.04 °C in experiment [3]; -0.53 °C in experiment [4]; -1.61 °C in experiment [5]; -0.45 °C in experiment [6]. The ΔTm was -1.09 °C in experiment [7] and -0.5 °C in experiment [8].
With `CCC(=O)N1CCOc2c(cc(-c3cc(OC)cc(OC)c3)cc2C(=O)N[C@H]2CCCN(C)C2)C1`, the ΔTm in experiment [1] is 0.72 °C; in experiment [2], -0.15 °C; in experiment [3], 0.57 °C; in experiment [4], 0.5 °C; in experiment [5], -1.27 °C; in experiment [6], 0.1 °C. For the same compound, the ΔTm in experiment [7] was 0.01 °C; in experiment [8], -2.74 °C.
Consider `Cc1noc(C)c1-c1cc(Cl)c(Nc2ccccc2C(=O)O)c(Cl)c1`, for which the ΔTm was 0.49 °C in experiment [1]; 2.54 °C in experiment [2]; -0.13 °C in experiment [3]; -0.64 °C in experiment [4]; -0.39 °C in experiment [5]; 0.1 °C in experiment [6]. Besides, the figures for the ΔTm in experiment [7] and in experiment [8] were -2.08 °C and -1.42 °C, respectively.
With `CC(C)c1cnc(CSc2cnc(NC(=O)C3CCNCC3)s2)o1`, the ΔTm in experiment [1] was 0.26 °C; in experiment [2], -1.43 °C; in experiment [3], 6.28 °C; in experiment [4], 1.43 °C; in experiment [5], 7.03 °C; in experiment [6], -0.12 °C. Moreover, the ΔTm in experiment [7] was 3.08 °C; in experiment [8], -0.84 °C.

For the origin of these results see ChEMBL document CHEMBL5724796, “Tm Shift (DSF) assay results for EUbOPEN Chemogenomics Library” (2024).
